Assay [1] in a line: Nuclear factor erythroid 2-related factor 2/antioxidant responsive element (Nrf2/ARE) small molecule agonists: qHTS cell viability counter screen in human keratinocytes (AID 1919968; active = well fitted curve in the direction sought with a large enough effect in the repeat runs; an effect the other way counts as inactive or inconclusive; note: nearly all actives have a fitted effect of over 55% in size). A digest of the protocol: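 KeratinoSens cells (HaCaT keratinocytes stably carrying an ARE-luciferase reporter) were seeded at 1,500 cells/well and rested 5 h at 37 C/5% CO2. They were then exposed to compounds in DMSO for 23 h. Viability was read by CellTiter-Fluor fluorescence after 1 h.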

Assay [2] is described as follows: Nuclear factor erythroid 2-related factor 2/antioxidant responsive element (Nrf2/ARE) small molecule agonists: luciferase reporter gene qHTS assay in human keratinocytes (AID 1919969). Note: nearly all actives have a fitted effect of over 35% in size.
The target of assay [3] is Gonadotropin-releasing hormone receptor (Homo sapiens) (UniProt P30968). In words: Human gonadotropin-releasing hormone receptor (GnRHR) small molecule agonists, calcium flux assay in GnRHR-HEK293 cells (AID 1920063). Note: nearly all actives have a fitted effect of over 35% in size. A digest of the protocol: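 HEK293 cells stably expressing human GnRHR were plated 18 h at 37 °C, loaded with calcium dye 1 h at 37 °C, then given compound in agonist mode; fluorescence (Ex/Em 480/540) read kinetically for 3 min at 1 s intervals.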
A general note: A change in cytosolic calcium serves as a functional read-out for many receptors and channels.

In assay [4] the target is KiSS-1 receptor (Homo sapiens) (UniProt Q969F8). In words: Human kisspeptin (KISS1R) small molecule agonists, calcium flux assay in KISS1R-HEK293 cells (AID 1920064; active = well fitted curve in the direction sought with a large enough effect in the repeat runs; an effect the other way counts as inactive or inconclusive). The gist of the method: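 HEK293 cells stably expressing human KISS1R were plated 18 h at 37 °C, loaded with calcium dye for 1 h at 37 °C, then given compound by pin tool. Fluorescence (Ex/Em 480/540) was read kinetically for 3 min.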

Assay [5] is described as follows: G protein-coupled receptor (GPCR) small molecule agonists, calcium flux assay: HEK293 wild type cell line counter screen (AID 1920065). A digest of the protocol: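 Cells were plated and cultured 18 h at 37 C/5% CO2, then loaded with calcium dye for 1 h at 37 C. Compounds in DMSO were pin-transferred in agonist mode, and fluorescence (Ex/Em 480/540) was read kinetically for 3 min at 1 s intervals.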

A short description of assay [6]: p53 small molecule agonists, cell-based qHTS assay with human liver microsomes (AID 1963577).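 Note: p53 response element beta-lactamase reporter cells with liver microsomes plus NADPH.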 A digest of the protocol:
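Steps: plate p53RE-bla cells, incubate 5 h at 37 C; add compound in DMSO; add microsomes (0.5 mg/mL final) and NADPH (0.5 mg/mL final); incubate 16 h at 37 C; add LiveBLAzer, 2 h RT; read fluorescence.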
(qHTS replaces the single test concentration by a dilution series.)

Assay [7] is described as follows: p53 small molecule agonists, cell-based qHTS assay with rat liver microsomes (AID 1963578). A digest of the protocol: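 Metabolic activation is supplied by rat liver microsomes with NADPH (each 0.5 mg/mL final). p53RE-bla cells incubate with compound 16 h at 37 C; reporter activity is measured by LiveBLAzer fluorescence.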
Assay [8] can be described thus: p53 small molecule agonists, cell-based qHTS assay with human liver microsomes: qHTS cell viability counter screen (AID 1963579). Note: nearly all actives have a fitted effect of over 45% in size. The gist of the method:
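After the 460/530 nm beta-lactamase read, CellTiter-Glo was added to the same wells and luminescence measured after 30 min at room temperature, giving viability of p53RE-bla cells treated 16 h with compounds plus microsomes and NADPH.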

Assay [9] can be described thus: p53 small molecule agonists, cell-based qHTS assay with rat liver microsomes: qHTS cell viability counter screen (AID 1963580). Note: nearly all actives have a fitted effect of over 45% in size. The gist of the method: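 p53RE-bla HCT-116 cells (4,000/well) rested 5 h at 37 C, then given Tox21 compounds in DMSO with rat liver microsomes (0.5 mg/mL final) plus NADPH (0.5 mg/mL final) for 16 h at 37 C. Viability read by CellTiter-Glo luminescence after 30 min at room temperature.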

The nature of assay [10]: p53 small molecule agonists, cell-based qHTS assay: qHTS cell viability counter screen (AID 1963581). Note: nearly all actives have a fitted effect of over 45% in size. A digest of the protocol:
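p53RE-bla HCT-116 cells were exposed to compounds for 16 h at 37 C; after the beta-lactamase FRET read in the same wells, CellTiter-Glo was added and luminescence (intracellular ATP) read after 30 min at room temperature.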

A short description of assay [11]: p53 small molecule agonists, cell-based qHTS assay (AID 1963582; active = well fitted activation curve with a large enough effect in the signal ratio in the repeat runs, not every such curve was filed as active; the % refers to the signal ratio). The gist of the method: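 p53RE-bla beta-lactamase reporter cells rested 5 h at 37 C/5% CO2, then received compounds in DMSO by pin transfer and were incubated 16 h at 37 C. LiveBLAzer B/G FRET substrate was loaded for 2 h at room temperature before fluorescence reading.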
Assay [12] addresses 5-hydroxytryptamine receptor 2A (Homo sapiens) (UniProt P28223). Briefly: 5-hydroxytryptamine receptor 2A (HTR2A) small molecule antagonists, cell-based qHTS assay (AID 1963586). Note: nearly all actives have a fitted effect of over 45% in size. A digest of the protocol: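 Antagonist-mode intracellular calcium assay: DOI (4 nM) added after 5 min compound pre-incubation at room temperature to dye-loaded HTR2A-CHO cells. Fluorescence followed for 3 min, sampled every second.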

Assay [13] has the same target. Briefly: 5-hydroxytryptamine receptor 2A (HTR2A) small molecule agonists, cell-based qHTS assay (AID 1963587). Note: nearly all actives have a fitted effect of over 30% in size. A digest of the protocol: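 HTR2A-CHO cells, plated 18 h at 37 C/5% CO2, dye-loaded 1 h at 37 C; compounds in DMSO added by pin tool (agonist mode). Intracellular calcium flux read as kinetic fluorescence on FDSS over 2 min at 1 s intervals.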
Assay [14] has as its target Muscarinic acetylcholine receptor M1 (Homo sapiens) (UniProt P11229). In words: Cholinergic receptor muscarinic 1 (CHRM1) small molecule antagonists, cell-based qHTS assay (AID 1963588). Note: nearly all actives have a fitted effect of over 40% in size. Note: potency is the fitted concentration of half-maximal effect. A digest of the protocol:
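CHRM1-CHO calcium-flux assay, antagonist mode. Cells were seeded 18 h, dye-loaded 1 h at 37 C and given compound for 5 min at RT, then acetylcholine was added at 50nM. FDSS fluorescence was read 3 min; 15 concentrations, three runs.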

For assay [15] the target is unchanged. In words: Cholinergic receptor muscarinic 1 (CHRM1) small molecule agonists, cell-based qHTS assay (AID 1963589). Note: nearly all actives have a fitted effect of over 35% in size. The gist of the method:
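CHO cells stably expressing human CHRM1, seeded 18 h at 37 C/5% CO2, dye-loaded 1 h at 37 C, then given compound in agonist mode; intracellular calcium fluorescence read kinetically at 1 s intervals. Fifteen concentrations, three independent runs.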

Assay [16] in a line: cAMP Responsive Elements (CRE) small molecule agonists, cell-based qHTS assay (AID 1963590). The gist of the method:
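CRE-bla HEK 293T cells in DMEM with 10% dialyzed FBS, NEAA, pyruvate and 25 mM HEPES were plated 18 h at 37 C/5% CO2, then exposed to compounds in DMSO for 3 h before LiveBLAzer B/G FRET substrate addition.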

The nature of assay [17]: cAMP Responsive Elements (CRE) small molecule antagonists, cell-based qHTS assay (AID 1963591; active = well fitted inhibition curve with a large enough effect in the signal ratio in the repeat runs, not every such curve was filed as active; the % refers to the signal ratio). A digest of the protocol:
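CRE-bla HEK293T cells were plated 18 h at 37 °C/5% CO2, pinned with compound in DMSO, then stimulated with NKH477 at 0.25 uM final for 3 h. LiveBLAzer B/G FRET substrate was added and plates incubated 2 h at room temperature.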

Assay [18] addresses Beta-2 adrenergic receptor (Homo sapiens) (UniProt P07550). In words: Adrenergic beta2 receptor (ADRB2) small molecule antagonists, cell-based qHTS assay (AID 1963592). Note: series mostly up to about 92 µM; nearly all actives have a fitted effect of over 50% in size. The gist of the method:
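Cells (CHO, stable ADRB2 overexpression) incubated 18-20hr at 37C; compounds added from DMSO; agonist mix (1nM isoproterenol, 100uM IBMX, 25uM Ro-20-1724) added; 0.5hr RT; d2-cAMP and anti-cAMP-cryptate added; 1hr RT; 665/615 nm read.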

Assay [19] has as its target D(2) dopamine receptor (Homo sapiens) (UniProt P14416). In words: Dopamine D2 receptor (DRD2) small molecule agonists, cell-based qHTS assay (AID 1963594). Note: nearly all actives have a fitted effect of over 35% in size. The gist of the method:
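HEK293 cells stably expressing DRD2 were cultured 24 h at 37 C, then given Ro20-1724 (0.1 mM final) and compounds for 10 min at room temperature. NKH477 (200nM) was then added for 30 min. cAMP was read by HTRF.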

Assay [20] shares this target. In words: Dopamine D2 receptor (DRD2) small molecule antagonists, cell-based qHTS assay (AID 1963595; active = well fitted inhibition curve with a large enough effect in the signal ratio in the repeat runs, with a control signal flat; the % refers to the signal ratio). A digest of the protocol:
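HTRF cAMP read-out at 665 and 620 nm emission (340 nm excitation). Antagonist mode: compounds were tested against 12 nM quinpirole in DRD2-HEK293 cells, with 200 nM NKH477 raising cAMP and 0.1 mM Ro20-1724 blocking its breakdown.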

Each structure is given as a SMILES string. Inconclusive results are not listed. Activity calls are given as the source filed them. Unless noted, calls come from the whole dose curve.

5-hydroxytryptamine receptor 2A (Homo sapiens), sequence (P28223 whole entry, looked up): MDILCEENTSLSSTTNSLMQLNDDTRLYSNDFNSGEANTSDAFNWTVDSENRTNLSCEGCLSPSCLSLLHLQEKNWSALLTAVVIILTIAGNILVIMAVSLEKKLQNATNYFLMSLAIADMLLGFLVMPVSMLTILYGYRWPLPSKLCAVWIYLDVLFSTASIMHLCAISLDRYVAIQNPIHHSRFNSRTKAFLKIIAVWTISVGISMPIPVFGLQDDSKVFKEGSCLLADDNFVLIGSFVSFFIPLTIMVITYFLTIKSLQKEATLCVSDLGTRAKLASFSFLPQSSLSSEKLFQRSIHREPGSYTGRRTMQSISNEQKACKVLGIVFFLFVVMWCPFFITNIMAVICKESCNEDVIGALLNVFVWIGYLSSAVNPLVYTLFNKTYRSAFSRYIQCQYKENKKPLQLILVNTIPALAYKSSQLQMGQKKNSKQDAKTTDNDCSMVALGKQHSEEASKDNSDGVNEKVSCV
KiSS-1 receptor (Homo sapiens), sequence (Q969F8 whole entry, looked up): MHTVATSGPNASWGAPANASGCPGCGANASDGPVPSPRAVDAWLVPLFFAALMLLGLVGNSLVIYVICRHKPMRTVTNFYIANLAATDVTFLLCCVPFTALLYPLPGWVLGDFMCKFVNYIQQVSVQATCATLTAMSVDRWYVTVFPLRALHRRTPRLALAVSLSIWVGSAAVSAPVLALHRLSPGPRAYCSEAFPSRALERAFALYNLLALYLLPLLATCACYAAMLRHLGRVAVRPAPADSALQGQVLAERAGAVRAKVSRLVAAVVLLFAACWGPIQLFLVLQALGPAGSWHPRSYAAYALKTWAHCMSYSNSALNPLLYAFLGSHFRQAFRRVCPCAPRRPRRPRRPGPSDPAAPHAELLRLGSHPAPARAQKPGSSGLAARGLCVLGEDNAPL
D(2) dopamine receptor (Homo sapiens), sequence (P14416 whole entry, looked up): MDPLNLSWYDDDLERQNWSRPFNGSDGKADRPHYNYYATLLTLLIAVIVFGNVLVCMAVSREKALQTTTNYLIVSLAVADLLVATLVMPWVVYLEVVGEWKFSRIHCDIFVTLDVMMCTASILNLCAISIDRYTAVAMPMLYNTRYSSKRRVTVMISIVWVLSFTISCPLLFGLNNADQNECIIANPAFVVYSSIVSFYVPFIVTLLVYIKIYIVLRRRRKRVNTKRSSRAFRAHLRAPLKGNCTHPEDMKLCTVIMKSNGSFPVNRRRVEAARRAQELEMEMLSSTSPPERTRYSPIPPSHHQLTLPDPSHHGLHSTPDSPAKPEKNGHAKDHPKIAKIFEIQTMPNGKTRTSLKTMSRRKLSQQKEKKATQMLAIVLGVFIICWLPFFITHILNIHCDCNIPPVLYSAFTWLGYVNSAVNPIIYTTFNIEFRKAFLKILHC
Beta-2 adrenergic receptor (Homo sapiens), sequence (P07550 whole entry, looked up): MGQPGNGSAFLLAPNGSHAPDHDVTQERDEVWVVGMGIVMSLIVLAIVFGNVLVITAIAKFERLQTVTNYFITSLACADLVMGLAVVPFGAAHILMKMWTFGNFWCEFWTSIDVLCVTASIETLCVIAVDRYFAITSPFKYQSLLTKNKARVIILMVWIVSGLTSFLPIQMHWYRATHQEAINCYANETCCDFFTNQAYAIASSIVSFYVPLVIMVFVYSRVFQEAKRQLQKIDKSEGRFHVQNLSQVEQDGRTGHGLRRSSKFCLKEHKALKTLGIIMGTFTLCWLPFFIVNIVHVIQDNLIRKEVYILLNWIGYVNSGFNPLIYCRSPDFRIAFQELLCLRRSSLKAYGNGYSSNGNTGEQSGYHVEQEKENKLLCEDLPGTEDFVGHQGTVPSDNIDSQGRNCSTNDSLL
Muscarinic acetylcholine receptor M1 (Homo sapiens), sequence (P11229 whole entry, looked up): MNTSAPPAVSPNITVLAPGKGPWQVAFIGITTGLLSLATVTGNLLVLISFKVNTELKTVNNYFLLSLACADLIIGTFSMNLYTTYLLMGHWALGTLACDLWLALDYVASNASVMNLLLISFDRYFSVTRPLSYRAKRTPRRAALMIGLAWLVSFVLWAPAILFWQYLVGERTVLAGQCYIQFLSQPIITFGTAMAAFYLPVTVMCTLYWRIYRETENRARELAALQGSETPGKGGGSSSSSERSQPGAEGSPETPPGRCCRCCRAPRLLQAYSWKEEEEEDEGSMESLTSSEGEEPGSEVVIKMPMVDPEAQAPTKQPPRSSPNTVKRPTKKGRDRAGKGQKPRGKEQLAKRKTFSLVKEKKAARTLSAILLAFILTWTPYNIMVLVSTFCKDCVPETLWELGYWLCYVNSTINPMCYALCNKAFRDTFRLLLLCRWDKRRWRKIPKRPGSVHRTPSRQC
Gonadotropin-releasing hormone receptor (Homo sapiens), sequence (P30968 whole entry, looked up): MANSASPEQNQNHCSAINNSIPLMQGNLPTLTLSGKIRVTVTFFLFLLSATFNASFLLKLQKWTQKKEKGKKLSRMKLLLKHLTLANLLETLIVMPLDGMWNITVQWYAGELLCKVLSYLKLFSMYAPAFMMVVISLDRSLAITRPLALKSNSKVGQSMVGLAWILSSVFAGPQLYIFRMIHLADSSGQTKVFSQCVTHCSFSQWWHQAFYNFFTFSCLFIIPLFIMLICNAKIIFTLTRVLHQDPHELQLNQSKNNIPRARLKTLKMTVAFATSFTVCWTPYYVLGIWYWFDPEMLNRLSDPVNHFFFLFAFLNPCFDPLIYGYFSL

Turning to `CSc1nnc(C(C)(C)C)c(=O)n1N`, the Potency entry in assay [1], in assay [2], in assay [3], in assay [4], in assay [5] and in assay [6] was “inactive” in each case. Also, the Potency result in assay [7], in assay [8], in assay [9], in assay [10], in [11] and in [12] was “inactive” in each case. The Potency result in assay [13], in [14], in assay [15], in [16], in [17] and in [18] was “inactive” each time. Besides, the Potency entry in assay [19] and in assay [20] was “inactive” in each case.
As for `CC(=NC#N)N(C)Cc1ccc(Cl)nc1`, the Potency entry in [1], in assay [2], in [3], in assay [4], in assay [5] and in [6] was “inactive” each time. Moreover, the Potency entry in [7], in [8], in [9], in [10], in assay [11] and in assay [12] was “inactive” each time. Moreover, the Potency result in [13], in [14], in assay [15], in assay [16], in [17] and in assay [18] was “inactive” in each case. In addition, the Potency entry in assay [19] and in assay [20] was “inactive” each time.
As to `CCCCCBr`, the Potency entry in assay [1], in [2], in assay [3], in [4], in assay [5] and in assay [6] was “inactive” throughout. The Potency entry in assay [7], in assay [8], in assay [9], in assay [10], in [11] and in assay [12] was “inactive” in each case. Further, the Potency entry in assay [13], in assay [14], in assay [15], in assay [16], in [17] and in [18] was “inactive” each time. In addition, the Potency entry in assay [19] and in assay [20] was “inactive” throughout.
With `O=NN1CCCCCCC1`, the Potency result in assay [1], in assay [2], in assay [3], in [4], in assay [5] and in [6] was “inactive” throughout. In addition, the Potency result in [7], in assay [8], in assay [9], in assay [10], in assay [11] and in assay [12] was “inactive” in each case. For the same molecule, the Potency entry in assay [13], in [14], in assay [15], in assay [16], in assay [17] and in assay [18] was “inactive” throughout. Further, the Potency result in assay [19] and in assay [20] was “inactive” each time.
For `COC(=O)c1ccccc1N`, the Potency entry in assay [1], in assay [2], in assay [3], in assay [4], in assay [5] and in assay [6] was “inactive” in each case. Besides, the Potency result in assay [7], in assay [8], in [9], in assay [10], in assay [11] and in [12] was “inactive” each time. Further, the Potency result in assay [13], in [14], in assay [15], in assay [16], in assay [17] and in assay [18] was “inactive” throughout.
Regarding `O=C(O)C(F)(F)C(F)(F)C(F)(F)C(F)(F)C(F)(F)C(F)(F)C(F)(F)C(F)(F)F`, the Potency result in assay [1], in assay [2], in [3], in [4], in assay [5] and in [6] was “inactive” each time. For the same molecule, the Potency result in assay [7], in assay [8], in assay [9], in [10], in assay [11] and in assay [12] was “inactive” each time. Further, the Potency result in assay [13], in [15], in assay [16], in [17], in [18] and in [19] was “inactive” in each case. Further, in assay [14], the Potency is 4.21 µM (active).
Consider `ClC(Cl)(Cl)c1ccccc1`, for which the Potency result in assay [1], in assay [2], in assay [3], in assay [4], in assay [5] and in assay [6] was “inactive” in each case. Further, the Potency entry in [7], in assay [8], in assay [9], in assay [10], in assay [11] and in assay [12] was “inactive” each time. For the same molecule, the Potency entry in [13], in assay [14], in assay [15], in assay [16], in assay [17] and in assay [18] was “inactive” in each case. Further, the Potency entry in [19] and in assay [20] was “inactive” in each case.

Values taken from PubChem BioAssay (Tox21).
